Assay results: PubChem BioAssay (NCATS)
Records with an inconclusive call do not appear. Active and inactive are the calls of the source. Unless noted, the call rests on the fitted dose curve; in most records, active means well fitted curve in the direction sought with a large enough effect; inconclusive means small, poorly fitted or top-dose-only effect, or another doubt; inactive means no such curve, though single readings can be large; an effect the other way counts as inactive or inconclusive.

How the values were obtained:
[1] = tested on: Zika virus NS2B-NS3 protease; assay: Primary screen GU AMC qHTS for Zika virus inhibitors (AID 1347154);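 further: 0% = no-inhibitor control and -100% = no-enzyme control; nearly all actives have a fitted effect of over 70% in size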
Outline: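 Fluorogenic AMC-substrate cleavage by noncovalent NS2B-NS3 protease complex (25 nM, pH 8.0 Tris buffer with Tween 20) followed for 15 minutes at room temperature (~20% conversion). Percent inhibition from ex340/em450 signal change, fitted by 4-parameter Hill equation.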

[2] = NCATS anti-infectives library activity on HEK293 viability as a counter-qHTS vs the C. elegans viability qHTS (AID 1745854);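 further: HEK293 cells exposed to compounds for 24 hr before the viability read; on the % scale 0 is the no-effect control and ±100 the full control effect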
Outline: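 Compound titrations (final up to 41.7 uM) were incubated with HEK293 cells for 24 hr at 37C under 5% CO2. Viable cells were quantified with CellTiter-Glo after 10 min at ambient temperature.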

[3] = target: Cytochrome P450 1A2 (Homo sapiens) (UniProt P05177); assay: p450-cyp1a2 (AID 410; calls by dose curve; further: potency means the concentration at half of the fitted maximal effect;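 on activity change, negative = inhibition: -100% = full effect of reference inhibitor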)
Outline: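 Read-out is luminescence from luciferin produced by CYP1A2 demethylation of Luciferin-ME (100uM, at Km). Detection reagent stopped the 60 min NADPH-dependent reaction; signals were normalized to 57 uM furafylline.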

[4] = target: Glucocorticoid receptor (Homo sapiens) (UniProt P04150); assay: GR-GFP Redistribution (AID 450;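 active means compounds whose dose series gives a full or clear partial fitted curve of increased nuclear translocation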; further: potency means the concentration at half of the fitted maximal effect); conditions: U2OS GR-GFP nuclear translocation, laser cytometry, 2 h
[5] = target: Glucocorticoid receptor (Homo sapiens) (UniProt P04150); assay: GR-EFC Redistribution (AID 451; calls by dose curve; further: potency means the concentration at half of the fitted maximal effect); conditions: CHO-K1 GR-EFC translocation, beta-gal luminescence, 2 h
Outline: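 Translocation of GR-ED fusion to nuclear EA restores b-gal, read by luminescence after 1 h room-temperature detection. Engineered CHO-K1 biosensor cells, 1,000/well, exposed 2 h at 37 C to titrations up to 46 uM final.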

[6] = target: Mitogen-activated protein kinase 10 (Mus musculus) (UniProt Q61831); assay: JNK3 AlphaScreen Assay (AID 530; active means well fitted curve in either direction with a large enough effect, not every such curve was filed as active;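 further: kinase came from lysate of stimulated human HepG2 cells; signal reports phosphorylation of biotinylated GST-cJun 1-79 at Ser73 with 10 µM ATP; on the % scale 0 is the no-effect control and ±100 the full control effect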)
Outline: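 Kinase buffer: 20 mM Tris-HCl pH 7.6, 10 mM MgCl2, 1 mM DTT, 0.1 mM Na3VO4, 0.01% Tween-20; ATP 10 uM. Substrate biotin-GST-cJun(1-79), enzyme from activated HepG2 lysates. Detection by Ser73 phospho-antibody AlphaScreen.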

[7] = target: 3',5'-cyclic-AMP phosphodiesterase 4B (Homo sapiens) (UniProt Q07343); assay: qHTS Assay for Inhibitors of PDE-IV (AID 607; active means well fitted activation curve with a large enough effect in the main read-out, with a control signal flat, not every such curve was filed as active; further: % of control where 0% means no effect)
Outline: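 Cell-based read-out of cAMP via a modified cyclic nucleotide-gated channel and membrane potential dye (535/590 nm) in HEK293 cells expressing PDE4 endogenously. Compounds tested up to 22.9 uM final; 100 uM RO 20-1724 reference.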

[8] = target: Cytochrome P450 2C9 (Homo sapiens) (UniProt P11712); assay: qHTS Assay for Inhibitors and Substrates of Cytochrome P450 2C9 (AID 883); further: on the % scale 0 is the no-effect control and ±100 the full control effect; nearly all actives have a fitted effect of over 60% in size
Outline: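 Turnover of Luciferin-H (100uM, KM) by 10nM human CYP2C9 was measured over 60 min at 37C with NADPH regeneration; inhibitors and some substrates reduce luminescence. Data normalized to sulphaphenazole 57uM.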

[9] = target: Cytochrome P450 3A4 (Homo sapiens) (UniProt P08684); assay: qHTS Assay for Inhibitors and Substrates of Cytochrome P450 3A4 (AID 884); further: potency means the concentration at half of the fitted maximal effect; nearly all actives have a fitted effect of over 50% in size
Outline: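 Luminescent readout of luciferin produced by CYP3A4 (20 nM) dealkylation of Luciferin-PPXE, 25 uM (its KM). NADPH-driven reaction ran 60 min at RT after 10 min compound preincubation; data scaled to 57 uM ketoconazole as 100% inhibition.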

[10] = target: Cytochrome P450 3A4 (Homo sapiens) (UniProt P08684); assay: qHTS Assay for Activators of Cytochrome P450 3A4 (AID 885); further: nearly all actives have a fitted effect of over 65% in size
Outline: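 Luminescent readout of luciferin formed from 25 uM Luciferin-PPXE (KM level) by 20 nM CYP3A4 in 200 mM KPO4, with 60 min NADPH-driven reaction at room temperature after 10 min compound exposure. Ketoconazole (57 uM) defined 100% inhibition.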

[11] = target: Cytochrome P450 2D6 (Homo sapiens) (UniProt P10635); assay: qHTS Assay for Inhibitors and Substrates of Cytochrome P450 2D6 (AID 891);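 further: luciferin methyl ether substrate demethylated by CYP2D6 with NADPH regeneration; on the % scale 0 is the no-effect control and ±100 the full control effect; nearly all actives have a fitted effect of over 60% in size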
Outline: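 Luminescent read-out of luciferin formed by 5 nM human CYP2D6 demethylating 30 uM Luciferin-ME EGE (Km level) over 60 min at room temperature after NADPH regeneration addition. Data normalized to full inhibition by 1.43 uM quinidine.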

[12] = target: Cytochrome P450 2C19 (Homo sapiens) (UniProt P33261); assay: qHTS Assay for Inhibitors and Substrates of Cytochrome P450 2C19 (AID 899); further: on the % scale 0 is the no-effect control and ±100 the full control effect; nearly all actives have a fitted effect of over 60% in size
Outline: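 Reactions contain 5nM enzyme, 10uM Luciferin-H EGE (KM) and 50mM KPO4; compound preincubates 10 min at 37C, NADPH regeneration starts turnover for 60 min. Luminescence after detection reagent gives activity.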

[13] = target: DNA dC->dU-editing enzyme APOBEC-3G (Homo sapiens) (UniProt Q9HC16); assay: qHTS for inhibitors of Vif-A3G interactions: Validation (AID 588379); further: 0% is about no effect
Outline: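 Yellow fluorescence (Ex 488, Em 500-530) of Vif-coexpressing HeLa A3G-eYFP cells, scanned by Acumen cytometer, reports blocked A3G degradation. Cells plated at 700/well overnight at 37 deg C before compound addition, then a further overnight compound incubation at 37 deg C.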

[14] = AP1 Signaling Pathway (AID 357; active means well fitted curve in either direction with a large enough effect, not every such curve was filed as active;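 further: ME-180 reporter cells stimulated with EGF at its EC50 level; on the % scale 0 is the no-effect control and ±100 the full control effect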); conditions: ME-180 (cervical carcinoma) AP-1-bla reporter, EGF-induced, beta-lactamase ratio, 5 h; at 38 µM (top of the series)
Outline: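 Beta-lactamase reporter under AP-1 response element, ME-180 background. Stimulus: EC50 EGF. Compound exposure 5 h, 37 °C. Detection: CCF4, 2.5 h RT, 460/530 nm. Values: AC50 from titration.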

[15] = NFAT Signaling Pathway (AID 444; active means well fitted curve in either direction with a large enough effect, not every such curve was filed as active;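 further: carbachol stimulus at about its EC50 of 1 µM final; on the % scale 0 is the no-effect control and ±100 the full control effect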); conditions: Jurkat NFAT-bla M1, carbachol, beta-lactamase ratio, 5 h; at 38 µM (top of the series)
Outline: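 Read-out: CCF4 FRET ratio (460 nm/530 nm) after 1 h RT dye loading, used for %activity and AC50 from titration series. Cells: Jurkat NFAT-β-lactamase/M1 line, treated with compound plus 1 uM carbachol for 5 h, 37 °C.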

[16] = target: Guanine nucleotide-binding protein G(i) subunit alpha-1 (Homo sapiens) (UniProt P63096); assay: qHTS Assay for Inhibitors of RGS12 GoLoco Motif Activity (Green Fluorophore) (AID 879);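 further: 0% = labeled peptide with Gαi1 and full inhibition = labeled peptide alone without protein; negative values mean loss of peptide binding seen as reduced polarization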
Outline: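 A drop in FITC polarization marked displacement of the FITC-tagged RGS12 GoLoco peptide (10 nM) from Gαi1 (50 nM). Compounds were incubated 10 min at room temperature in Tris pH 7.5 buffer containing 150 mM NaCl, 0.1 mM GDP and 0.05% NP40; unlabeled peptide titration served as control.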

[17] = target: Muscarinic acetylcholine receptor M1 (Rattus norvegicus) (UniProt P08482); assay: qHTS Assay for Antagonists of Acetylcholine Muscarinic M1 Receptor: Kinetic Measurement of Intracellular Calcium Response (AID 943);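 further: Fluo-4 calcium signal as peak divided by basal fluorescence over 4 min; nearly all actives have a fitted effect of over 75% in size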
Outline: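 Quantitative HTS in CHO-M1 (rat receptor) cells: 10 min compound exposure ahead of 100 nM carbachol, Fluo-4 fluorescence followed 4 min, value expressed as peak-to-basal ratio.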

[18] = target: Pyruvate kinase (Leishmania mexicana) (UniProt Q27686); assay: qHTS Validation Assay for Inhibitors of Leishmania Mexicana Pyruvate Kinase (AID 945);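 further: 0% = DMSO only neutral control wells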
Outline: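 Purified LmPYK (E451W mutant, 0.2 nM) was incubated 1 h at room temperature with 0.5 mM PEP and 0.1 mM ADP in 50 mM imidazole pH 7.2, 50 mM KCl, 7 mM MgCl2; ATP formed was read by PKLight luminescence, normalized to DMSO wells.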

[19] = target: Pyruvate kinase PKM (Homo sapiens) (UniProt P14618); assay: qHTS Assay for Activators of Human Muscle Pyruvate Kinase (AID 954; active means well fitted curve in the direction sought with a large enough effect, not every such curve was filed as active;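 further: 0% = uninhibited enzyme and -100% = no enzyme or full thiadiazolimine inhibition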)
Outline: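 ATP production by PKM2 detected via luciferase luminescence after 1 h room-temperature reaction (0.1 nM enzyme, PEP at Km 0.5 mM, ADP 0.1 mM, pH 7.2 imidazole buffer). Inhibition scaled to no-enzyme control; activation referenced to 0.3 nM enzyme wells.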

[20] = target: Alpha-galactosidase A (Homo sapiens) (UniProt P06280); assay: Counterscreen for Glucocerebrosidase Inhibitors: qHTS Assay for Human alpha-Galactosidase at pH 4.5 (AID 992); further: 0% is about no effect
Outline: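 Fluorogenic 1536-well qHTS at pH 4.5 (citrate, Tween-20): 2 nM enzyme, 80 uM 4-MU-alpha-galactoside, 20 min room temperature, NaOH/glycine stop. Titration 0.7 nM to 77 uM, data normalized to no-enzyme and full-activity controls, Hill-fitted AC50.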

[21] = target: alpha-glucosidase (Oryza sativa, rice) (UniProt Q653V4); assay: Counterscreen for Glucocerebrosidase Inhibitors: qHTS Assay for Rice alpha-Glucosidase at pH 5.0 (AID 997);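 further: 0% = full activity with enzyme and -100% = basal without enzyme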
Outline: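 Endpoint fluorogenic assay at pH 5.0: compounds (0.7 nM to 77 uM) titrated against 4 nM rice enzyme and 400 uM 4-MU-alpha-glucoside for 20 min at room temperature; NaOH/glycine stop, read ex 365/em 440 nm, Hill-fitted AC50.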

[22] = target: Ubiquitin carboxyl-terminal hydrolase 1 (Homo sapiens) (UniProt O94782); assay: Inhibitors of USP1/UAF1: Pilot qHTS (AID 504865);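 further: rhodamine fluorescence freed from ubiquitin-rhodamine substrate followed over time; top concentration of the series differs between compounds; on the % scale 0 is the no-effect control and ±100 the full control effect; nearly all actives have a fitted effect of over 35% in size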
Outline: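 Enzyme-free wells gave the negative control, while test wells held 1nM USP1/UAF1 preincubated with compound for 15 min at room temperature. Ub-Rho at 150nM final started the reaction, and fluorescence at 480/540 nm was recorded kinetically.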

Glucocorticoid receptor (Homo sapiens), sequence (P04150 whole entry, looked up, the tested form may be a part): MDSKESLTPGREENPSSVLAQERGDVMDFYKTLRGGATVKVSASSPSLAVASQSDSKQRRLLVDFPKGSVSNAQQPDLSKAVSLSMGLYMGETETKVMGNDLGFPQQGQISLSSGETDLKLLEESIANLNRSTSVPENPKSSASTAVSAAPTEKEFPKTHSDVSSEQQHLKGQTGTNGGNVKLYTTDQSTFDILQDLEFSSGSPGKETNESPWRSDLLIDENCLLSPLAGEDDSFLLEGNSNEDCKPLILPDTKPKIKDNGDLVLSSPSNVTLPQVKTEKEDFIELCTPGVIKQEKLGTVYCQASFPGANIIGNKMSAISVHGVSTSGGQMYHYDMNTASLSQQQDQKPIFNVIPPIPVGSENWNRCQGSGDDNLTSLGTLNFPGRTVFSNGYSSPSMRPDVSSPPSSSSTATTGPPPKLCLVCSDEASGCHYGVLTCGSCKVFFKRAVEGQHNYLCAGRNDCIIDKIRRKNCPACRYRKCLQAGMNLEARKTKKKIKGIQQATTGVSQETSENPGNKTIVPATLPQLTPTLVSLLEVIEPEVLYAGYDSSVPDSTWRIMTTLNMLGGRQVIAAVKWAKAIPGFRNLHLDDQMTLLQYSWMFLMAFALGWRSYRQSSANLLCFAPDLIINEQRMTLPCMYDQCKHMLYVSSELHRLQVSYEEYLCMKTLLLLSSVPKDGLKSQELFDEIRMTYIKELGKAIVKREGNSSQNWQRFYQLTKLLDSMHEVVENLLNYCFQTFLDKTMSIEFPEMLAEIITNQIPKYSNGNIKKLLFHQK
3',5'-cyclic-AMP phosphodiesterase 4B (Homo sapiens), sequence (Q07343 whole entry, looked up): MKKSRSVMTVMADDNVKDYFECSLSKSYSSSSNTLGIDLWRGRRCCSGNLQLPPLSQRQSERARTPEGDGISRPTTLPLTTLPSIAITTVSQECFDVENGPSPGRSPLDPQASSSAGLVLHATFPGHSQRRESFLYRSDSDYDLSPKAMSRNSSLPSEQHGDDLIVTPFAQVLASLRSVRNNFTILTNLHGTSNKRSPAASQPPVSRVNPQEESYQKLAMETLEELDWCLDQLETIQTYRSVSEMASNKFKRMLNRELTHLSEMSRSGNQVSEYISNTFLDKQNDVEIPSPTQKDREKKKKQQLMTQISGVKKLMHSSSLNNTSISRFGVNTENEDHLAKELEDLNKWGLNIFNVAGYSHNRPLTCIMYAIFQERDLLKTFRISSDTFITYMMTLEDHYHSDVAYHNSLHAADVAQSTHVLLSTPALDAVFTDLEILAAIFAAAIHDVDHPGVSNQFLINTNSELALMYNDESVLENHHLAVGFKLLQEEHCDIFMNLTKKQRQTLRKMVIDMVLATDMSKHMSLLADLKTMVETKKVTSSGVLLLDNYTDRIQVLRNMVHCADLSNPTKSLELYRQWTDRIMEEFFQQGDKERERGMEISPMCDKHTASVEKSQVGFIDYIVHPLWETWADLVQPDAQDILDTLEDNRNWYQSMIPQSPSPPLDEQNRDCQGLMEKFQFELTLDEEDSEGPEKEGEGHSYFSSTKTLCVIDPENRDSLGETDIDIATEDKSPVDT
DNA dC->dU-editing enzyme APOBEC-3G (Homo sapiens), sequence (Q9HC16 whole entry, looked up): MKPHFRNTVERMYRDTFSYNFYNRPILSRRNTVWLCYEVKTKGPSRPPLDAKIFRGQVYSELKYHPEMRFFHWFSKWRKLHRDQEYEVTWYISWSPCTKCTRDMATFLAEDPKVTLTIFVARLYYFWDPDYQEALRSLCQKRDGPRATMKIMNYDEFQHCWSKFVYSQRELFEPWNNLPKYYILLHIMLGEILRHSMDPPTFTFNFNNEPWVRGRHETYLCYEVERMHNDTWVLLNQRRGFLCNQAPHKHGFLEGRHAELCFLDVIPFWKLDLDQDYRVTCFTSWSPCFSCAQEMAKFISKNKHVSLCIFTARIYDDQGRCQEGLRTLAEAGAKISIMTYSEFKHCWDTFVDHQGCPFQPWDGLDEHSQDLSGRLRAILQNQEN
Cytochrome P450 1A2 (Homo sapiens), sequence (P05177 whole entry, looked up): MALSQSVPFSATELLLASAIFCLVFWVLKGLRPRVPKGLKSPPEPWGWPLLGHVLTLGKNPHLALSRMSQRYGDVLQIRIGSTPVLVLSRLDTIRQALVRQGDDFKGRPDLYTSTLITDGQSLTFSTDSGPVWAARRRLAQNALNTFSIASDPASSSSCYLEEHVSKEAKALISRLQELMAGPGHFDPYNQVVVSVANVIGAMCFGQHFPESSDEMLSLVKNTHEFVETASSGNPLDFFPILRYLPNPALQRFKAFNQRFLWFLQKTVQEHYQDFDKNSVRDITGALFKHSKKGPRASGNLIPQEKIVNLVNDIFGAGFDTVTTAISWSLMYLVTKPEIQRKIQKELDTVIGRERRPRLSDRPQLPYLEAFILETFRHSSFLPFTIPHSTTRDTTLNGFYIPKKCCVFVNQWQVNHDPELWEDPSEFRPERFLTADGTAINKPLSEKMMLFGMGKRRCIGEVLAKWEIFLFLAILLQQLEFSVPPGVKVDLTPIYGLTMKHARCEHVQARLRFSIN
Cytochrome P450 3A4 (Homo sapiens), sequence (P08684 whole entry, looked up): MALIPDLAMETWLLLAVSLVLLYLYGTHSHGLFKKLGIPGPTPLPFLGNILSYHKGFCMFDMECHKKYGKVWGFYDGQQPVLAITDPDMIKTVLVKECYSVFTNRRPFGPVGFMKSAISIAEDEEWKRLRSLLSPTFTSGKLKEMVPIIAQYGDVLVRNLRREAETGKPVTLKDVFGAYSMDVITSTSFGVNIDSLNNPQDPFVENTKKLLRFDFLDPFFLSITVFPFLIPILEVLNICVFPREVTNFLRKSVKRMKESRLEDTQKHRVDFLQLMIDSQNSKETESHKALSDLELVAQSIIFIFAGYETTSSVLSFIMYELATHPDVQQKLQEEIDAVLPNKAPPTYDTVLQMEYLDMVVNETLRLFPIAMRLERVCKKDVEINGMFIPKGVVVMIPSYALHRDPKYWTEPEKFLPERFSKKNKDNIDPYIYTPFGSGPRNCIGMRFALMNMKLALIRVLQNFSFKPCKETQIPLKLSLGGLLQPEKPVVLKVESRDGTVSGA
Ubiquitin carboxyl-terminal hydrolase 1 (Homo sapiens), sequence (O94782 whole entry, looked up): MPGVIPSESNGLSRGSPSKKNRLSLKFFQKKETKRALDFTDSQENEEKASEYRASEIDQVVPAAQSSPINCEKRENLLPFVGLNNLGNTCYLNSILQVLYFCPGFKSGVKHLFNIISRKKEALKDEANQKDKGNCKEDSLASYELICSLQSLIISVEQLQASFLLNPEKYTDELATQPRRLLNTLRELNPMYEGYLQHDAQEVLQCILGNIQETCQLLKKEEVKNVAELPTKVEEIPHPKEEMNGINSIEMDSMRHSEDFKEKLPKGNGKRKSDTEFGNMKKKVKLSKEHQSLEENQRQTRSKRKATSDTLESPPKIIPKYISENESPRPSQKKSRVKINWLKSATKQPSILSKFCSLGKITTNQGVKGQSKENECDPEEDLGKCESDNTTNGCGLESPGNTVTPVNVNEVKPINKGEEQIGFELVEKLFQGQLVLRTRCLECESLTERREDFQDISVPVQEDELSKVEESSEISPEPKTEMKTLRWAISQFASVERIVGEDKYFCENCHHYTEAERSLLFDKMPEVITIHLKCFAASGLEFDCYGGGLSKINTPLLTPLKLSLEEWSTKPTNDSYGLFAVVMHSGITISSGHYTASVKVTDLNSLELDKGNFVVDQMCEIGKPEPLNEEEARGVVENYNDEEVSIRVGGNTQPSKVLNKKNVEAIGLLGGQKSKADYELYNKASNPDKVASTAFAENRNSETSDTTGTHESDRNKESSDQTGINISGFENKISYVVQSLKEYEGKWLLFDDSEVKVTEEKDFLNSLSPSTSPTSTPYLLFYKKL
Muscarinic acetylcholine receptor M1 (Rattus norvegicus), sequence (P08482 whole entry, looked up): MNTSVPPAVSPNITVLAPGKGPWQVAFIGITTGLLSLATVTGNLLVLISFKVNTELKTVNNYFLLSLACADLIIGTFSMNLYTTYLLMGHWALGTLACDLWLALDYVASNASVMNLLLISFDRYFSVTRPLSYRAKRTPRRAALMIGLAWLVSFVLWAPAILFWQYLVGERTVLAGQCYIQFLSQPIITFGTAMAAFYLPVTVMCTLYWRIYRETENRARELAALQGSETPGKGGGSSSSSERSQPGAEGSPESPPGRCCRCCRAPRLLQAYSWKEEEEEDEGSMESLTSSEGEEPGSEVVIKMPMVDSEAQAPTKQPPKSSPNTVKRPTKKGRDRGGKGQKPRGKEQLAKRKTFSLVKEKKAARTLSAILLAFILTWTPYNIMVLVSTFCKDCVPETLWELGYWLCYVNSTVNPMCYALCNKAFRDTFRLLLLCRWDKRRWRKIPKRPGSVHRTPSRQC
Cytochrome P450 2C9 (Homo sapiens), sequence (P11712 whole entry, looked up): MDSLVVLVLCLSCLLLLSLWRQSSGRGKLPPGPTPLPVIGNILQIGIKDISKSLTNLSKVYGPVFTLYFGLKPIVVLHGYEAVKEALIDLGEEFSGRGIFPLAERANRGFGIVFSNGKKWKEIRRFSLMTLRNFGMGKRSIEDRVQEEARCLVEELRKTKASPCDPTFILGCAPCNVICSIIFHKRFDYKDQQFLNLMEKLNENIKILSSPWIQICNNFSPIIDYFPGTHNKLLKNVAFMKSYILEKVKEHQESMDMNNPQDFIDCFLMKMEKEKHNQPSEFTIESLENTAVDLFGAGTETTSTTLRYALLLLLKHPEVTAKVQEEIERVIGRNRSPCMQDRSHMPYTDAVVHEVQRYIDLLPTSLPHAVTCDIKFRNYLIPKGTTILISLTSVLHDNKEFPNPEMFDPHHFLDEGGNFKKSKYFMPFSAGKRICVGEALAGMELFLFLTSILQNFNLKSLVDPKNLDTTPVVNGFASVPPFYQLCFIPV
Guanine nucleotide-binding protein G(i) subunit alpha-1 (Homo sapiens), sequence (P63096 whole entry, looked up): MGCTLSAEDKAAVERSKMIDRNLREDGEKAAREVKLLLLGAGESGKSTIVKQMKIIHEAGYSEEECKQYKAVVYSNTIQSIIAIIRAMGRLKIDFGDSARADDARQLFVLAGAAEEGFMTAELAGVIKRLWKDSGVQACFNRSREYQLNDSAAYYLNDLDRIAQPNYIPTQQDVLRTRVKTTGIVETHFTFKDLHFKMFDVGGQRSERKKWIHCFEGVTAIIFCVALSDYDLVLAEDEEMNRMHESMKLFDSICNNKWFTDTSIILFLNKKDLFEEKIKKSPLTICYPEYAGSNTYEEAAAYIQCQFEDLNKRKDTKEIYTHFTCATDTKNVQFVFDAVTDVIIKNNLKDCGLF

O=C(/C=C/c1ccccc1)NC(NC(=S)Nc1cccc2cccnc12)C(Cl)(Cl)Cl (stereo unspecified)
inactive: Potency [1] | outcome [2]

Cc1ccc(C(=O)Cn2c3c(sc2=N)CCCC3)cc1
inactive: Potency [4] > 46 µM | Potency [5] > 46 µM | Potency [6] | Potency [7] | Potency [8] | Potency [10] | Potency [11] | Potency [12] | Potency [13] | Potency [1]
active: Potency [3] 1 µM | Potency [9] 6.31 µM

NS(=O)(=O)c1cc2c(cc1Cl)N[C@@H]([C@@H]1C[C@@H]3C=C[C@H]1C3)NS2(=O)=O
inactive: activity change, negative = inhibition [14] -0.109% | Potency [3] | activity change, negative = inhibition [15] 4.22% | Potency [4] > 46 µM | Potency [5] > 46 µM | Potency [6] | Potency [7] | outcome [16] | Potency [17] | Potency [18] | outcome [19] | outcome [20] | outcome [21] | Potency [13] | Potency [1]

N=C(C[C@@H](O)COc1ccccc1-c1ccccc1)N1CCCCC1
inactive: Potency [4] > 46 µM | Potency [5] > 46 µM | Potency [6] | Potency [22] | Potency [13] | Potency [1]

Clc1cccc(C=NC=Nc2cccc(Cl)c2)c1
active: Potency [3] 0.631 µM
inactive: Potency [4] > 46 µM | Potency [5] > 46 µM | Potency [22] | Potency [13] | Potency [1]
